# Vif inh – HIV Vif inhibition; HEK293T cells, Vif self-association by quenched fluorescence, imaging, 24 h; inhibition, % at 7.49 µM; 340,000 compounds, 0.35% hits; in the data active = inhibition above about 50%, passing the limit was not always enough
# INS-1E GSIS act – primary screen for activators of insulin secretion dependent on glucose, INS-1E cells, GLuc reporter luminescence | AID 743287 | INS-1E GLuc reporter insulin secretion, 2-3 h | 370,000 compounds, 0.61% hits | activation, % at 16.6 µM;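 active = lowest replicate activation of at least 40%, so every replicate reaches that level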;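 note: 0% = median of neutral control wells and 100% = median of IBMX positive control wells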
# dFosB act-1 – mouse delta FosB homodimer activation | AID 493131 | activation, % at 25 µM | 340,000 compounds, 0.99% hits | purified delta FosB, TAMRA-CDK5 oligo fluorescence polarization; percent of positive-control signal above neutral wells | P13346;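 active = mean activation above about 17%, with every replicate also reaching it, limit read from the data, passing the limit was not always enough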
# Target sequence (P13346 whole entry, looked up): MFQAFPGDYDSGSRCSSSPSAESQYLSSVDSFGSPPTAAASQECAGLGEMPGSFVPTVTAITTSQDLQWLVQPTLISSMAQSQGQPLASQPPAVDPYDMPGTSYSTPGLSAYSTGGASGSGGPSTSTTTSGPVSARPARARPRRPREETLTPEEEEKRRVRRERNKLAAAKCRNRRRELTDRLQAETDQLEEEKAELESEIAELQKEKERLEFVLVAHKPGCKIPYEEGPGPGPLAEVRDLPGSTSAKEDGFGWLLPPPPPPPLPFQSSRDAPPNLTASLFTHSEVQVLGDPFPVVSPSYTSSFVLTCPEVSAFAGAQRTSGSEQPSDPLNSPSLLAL
# A1 inh – inhibitors of the anti-apoptotic protein A1, read as caspase activation; MEF A1-2A-BIM cells, Caspase-Glo 3/7 luminescence, 3 h; percent of clofoctol response, vehicle zero; caspase activation, % (no concentration beside the values); 330,000 compounds, 0.066% hits; AID 2462;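 active = over half of replicate activation scores above 10%, or exactly half above 10 with the replicate mean above 10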
# Neddylation inh – blocks human cullin neddylation. P61081+Q13564. TR-FRET cullin neddylation, biochemical. inhibition, % at 25 µM. 360,000 compounds, 0.58% hits; in the data active = inhibition above about 36%
# dFosB act-2 – activators of mouse delta FosB homodimer DNA binding; shares compounds with dFosB act-1; purified delta FosB, TAMRA-CDK5 oligo fluorescence polarization; normalised: neutral wells 0, positive control 100; activation, % at 24.9 µM; 2,400 tested, under 10 active;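 active = highest replicate activation at or above 34% and every replicate reaching that threshold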;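 note: higher polarization means more probe DNA bound by delta FosB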
# Starred values were filed as active, the others as inactive; · = no result given. This is a sample that favours compounds with a hit; in the whole collection about 1.9% have one here.
SMILES,Vif inh,INS-1E GSIS act,dFosB act-1,A1 inh,Neddylation inh,dFosB act-2
O=C(O)/C=C/c1ccc([N+](=O)[O-])o1,1.6,1.4,-11.4,-0.2,-18.9,·
N=c1c(S(=O)(=O)c2ccc(Br)cc2)cc2c(=O)n3ccccc3nc2n1Cc1ccco1,10.1,-1.2,-18.6,-1.0,·,·
O=C(Nc1ccccc1C(=O)NCC1CCCO1)c1ccc(Cl)cc1 (stereo not drawn),·,36.1,-2.6,0.0,0.6,·
COc1ccccc1NC(=O)c1ccccc1C(=O)O,-1.9,8.8,-6.1,-0.4,-3.3,·
O=C(CSc1nc2c([nH]c3ccccc32)c(=O)n1-c1ccccc1)N1CCOCC1,10.4,10.1,-3.0,-0.5,-11.9,·
CCOc1ccc(C2CC(c3cccc(Cl)c3)n3nc(N)nc3N2)cc1 (stereo not drawn),-4.3,-21.8,-8.9,0.1,·,·
Cc1noc(C)c1NC(=O)Nc1cccc2c1O[C@@H](CN(C)Cc1ccccc1)[C@@H](C)CN([C@H](C)CO)C2=O,·,3.2,·,·,·,·
COc1cc(-c2cc(C(=O)Nc3cccc(S(=O)(=O)N(C)C)c3)c3ccccc3n2)cc(OC)c1OC,-10.3,-11.2,40.8*,1.6,-8.8,5.0
Cn1nc(-c2ccc(C(=O)Nc3cccc(Cl)c3)cc2)c2ccccc2c1=O,-13.0,·,40.2*,-0.3,-26.7,0.8
O=C(c1cccc(F)c1)N1CCCCN2[C@@H](CO)[C@H](c3ccc(C#CC4(O)CCCC4)cc3)[C@@H]2C1,·,-2.6,·,·,·,·
Cn1c(SCC(=O)Nc2ccc(F)cc2)nc2c([nH]c3ccccc32)c1=O,·,0.3,21.2*,0.9,-57.5,-0.7
CCC(=O)N1[C@H](CO)[C@H](c2ccc(-c3ccncc3)cc2)[C@@H]1CN(C)C(C)=O,·,6.7,·,·,·,·
O=C(CSc1nc(-c2ccccc2)cc(C(F)(F)F)n1)NCc1cccs1,-8.5,-5.9,26.8*,1.2,-20.3,0.7
CCCCCc1cc(=O)oc2c(C(CCN3CCCC(C)C3)c3ccc(N(C)C)cc3)c(OC)cc(OC)c12 (stereo not drawn),0.3,·,1.7,0.0,5.4,·
CC=Cc1ccc2n(c1=O)C[C@@H]1[C@@H](CO)[C@H](C(=O)NC3CCC3)N(S(C)(=O)=O)[C@H]21 (mixture of isomers),·,-8.5,·,·,·,·
CN(C)CCCN(C(=O)c1ccc2c(c1)CCCC2)c1nc2cc3c(cc2s1)OCO3,-1.9,-18.3,25.5*,1.6,6.2,1.7
O=C(Nc1ccc2c(c1)C(=O)NC2=O)c1ccc(Cl)s1,·,6.2,53.9*,-0.5,·,0.0
CN(C)CCN(C(=O)c1ccc(C(=O)c2ccccc2)cc1)c1nc2cc3c(cc2s1)OCCO3,-5.0,2.0,24.1*,-2.3,-43.9,-8.1
COc1ccc(-c2cc(NCCc3ccncc3)n3ncnc3n2)cc1,·,·,-17.3,0.6,25.0,·
C#CCn1c(=NC(=O)c2ccco2)sc2cccc(Cl)c21,2.4,-2.0,26.2*,0.6,-16.0,4.2
CS(=O)(=O)N(Cc1ccc(Cl)cc1)c1ccc(C(=O)N/N=C/c2cc3ccccc3nc2Cl)cc1,-17.8,-25.7,40.5*,-0.1,12.9,6.8
O=C(COC(=O)c1ccc(Br)cc1)NCc1ccc(F)cc1,1.9,4.4,19.8*,-0.9,8.9,2.2
Cc1ccc(-c2cc(C(=O)N/N=C/c3ccc(Cl)cc3)n[nH]2)o1,-3.1,-11.5,27.3*,-0.6,9.2,0.7
C[C@@H]1CN([C@H](C)CO)C(=O)c2cccc(NC(=O)Nc3ccc(C(F)(F)F)cc3)c2O[C@@H]1CN(C)Cc1ccc(C(=O)Nc2ccccc2N)cc1,·,-2.6,·,·,·,·
CCOc1ccccc1NC(=O)Cn1nnc(C(=O)NCc2ccco2)c1N,·,·,28.2*,0.7,-4.1,3.5
CC(=O)Nc1nnc(SCC(=O)NCc2ccc3c(c2)OCO3)s1,3.2,7.4,10.4,-0.6,3.4,·
COc1ccc(NC(=O)COc2ccc(/C=N/NC(=O)c3cccnc3)cc2OC)cc1,2.6,1.6,-10.7,-0.4,-0.1,·
CCOC(=O)c1cccc(NC(=O)CCS(=O)(=O)c2ccc(Br)s2)c1,-12.9,·,111.3*,0.2,-22.8,2.6
C[C@H]1CCCCO[C@H](CN(C)Cc2ccccc2)[C@@H](C)CN([C@@H](C)CO)C(=O)c2cc(NS(=O)(=O)c3cccs3)ccc2O1,·,-14.3,·,·,·,·

# From PubChem
